# TDP1 cell noCPT – qHTS for Inhibitors of human tyrosyl-DNA phosphodiesterase 1 (TDP1): qHTS in cells in absence of CPT. 420,000 tested, 15% active. Potency, µM (series often up to 46.2 µM), inactives show at the highest dose activity change, negative = growth inhibition, actives largely listed as inhibitors. DT40 Tdp1-/- hTDP1 cells, no CPT, ATP luminescence, 48 h; also: potency is read from the fitted curve at half-maximal effect; nearly all actives have a fitted effect of over 55% in size
#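 Chicken DT40 Tdp1-/- cells stably complemented with human TDP1 were seeded at 400 cells/well with DMSO in place of 20 nM camptothecin. After compound pinning, cells grew at least 48 hr at 37 °C; viability read by CellTiter-Glo luminescence.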
# TDP1 cell CPT – qHTS for Inhibitors of human tyrosyl-DNA phosphodiesterase 1 (TDP1): qHTS in cells in presence of CPT; chicken DT40 Tdp1-/-;hTDP1 cells + 20 nM CPT, ATP luminescence, 48 h; Potency, µM (highest dose often 46.2 µM), for inactives: at the highest dose activity change, negative = growth inhibition, actives largely listed as inhibitors; 420,000 tested, 12% active; AID 686979, 2013; also: potency is read from the fitted curve at half-maximal effect; nearly all actives have a fitted effect of over 55% in size
#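 Chicken DT40 Tdp1-/- cells complemented with human TDP1, 400 cells/well, exposed to compounds plus 20 nM camptothecin for at least 48 h at 37 C; viability read as ATP content by CellTiter-Glo luminescence.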
# RORgamma inh – qHTS for inhibitors of ROR gamma transcriptional activity; 310,000 tested, 5.4% active; Nuclear receptor ROR-gamma (Mus musculus), P51450; Potency, µM (titrated, usually from 53.6 µM), for inactives: at the highest dose activity change, negative = inhibition, actives largely listed as inhibitors; Drosophila S2 Gal4-RORgamma UAS-luciferase reporter, 20 h; also: potency is read from the fitted curve at half-maximal effect; nearly all actives have a fitted effect of over 60% in size
# Target sequence (P51450 whole entry, looked up, the tested form may be a part): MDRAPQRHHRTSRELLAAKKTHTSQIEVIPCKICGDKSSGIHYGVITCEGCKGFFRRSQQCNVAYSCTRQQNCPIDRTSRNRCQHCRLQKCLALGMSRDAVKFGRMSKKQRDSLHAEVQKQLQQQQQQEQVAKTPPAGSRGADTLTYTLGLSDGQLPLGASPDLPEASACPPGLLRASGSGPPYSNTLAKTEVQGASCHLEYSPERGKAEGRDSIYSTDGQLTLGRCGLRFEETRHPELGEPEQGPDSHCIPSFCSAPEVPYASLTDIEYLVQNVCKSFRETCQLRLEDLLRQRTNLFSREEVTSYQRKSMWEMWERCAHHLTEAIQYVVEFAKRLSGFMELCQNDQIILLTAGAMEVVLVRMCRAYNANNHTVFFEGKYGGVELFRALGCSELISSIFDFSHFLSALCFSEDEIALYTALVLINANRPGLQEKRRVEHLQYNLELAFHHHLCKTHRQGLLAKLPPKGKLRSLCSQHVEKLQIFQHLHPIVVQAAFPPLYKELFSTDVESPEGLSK
#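 Using a luciferase readout, inhibitors were identified by reduced reporter activity in Drosophila cells coexpressing a copper-inducible Gal4–ROR gamma fusion and UAS-driven Photinus luciferase, incubated 20 hr after 700 uM copper sulfate.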
# IL1B secr inh – qHTS for Inhibitors of Inflammasome Signaling: IL-1-beta AlphaLISA Primary Screen | activity change, % at 57.5 µM | AID 743279, 2014 | THP-1 LPS/ATP IL-1B secretion, AlphaLISA, 16 h; hits give low values | 360,000 tested, 4.7% active; in the data active = activity change below about -50%; inconclusive = mostly about -30% to -49%
#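 Secreted IL-1B measured by AlphaLISA bead assay after 16 h compound exposure of THP-1 cells; compounds (final up to 57.5 uM) added 1 h before LPS (250 ng/mL) and ATP (1.25 mM) stimulation; lower signal means less secretion.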
# Gal4-VP16 FLuc – VP16 counterscreen qHTS for inhibitors of ROR gamma transcriptional activity | Drosophila S2 Gal4-VP16 UAS-luciferase, luminescence, 20 h | Potency, µM (doses to about 53.6 µM), inactives show at the top dose activity, negative = inhibition, most hits filed as inhibitors | 310,000 tested, 3.5% active;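 also: Gal4-VP16 expression switched on by copper sulfate through the metallothionein promoter; potency is read from the fitted curve at half-maximal effect; nearly all actives have a fitted effect of over 50% in size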
# LDHA block – qHTS assay for inhibitors of human lactate dehydrogenase. L-lactate dehydrogenase A chain (Homo sapiens), P00338. 480,000 tested, 0.15% active. activity change, % (values are at about 110 or 230 µM). purified LDHA, NADH/diaphorase-resazurin fluorescence; hits give low values; in the data active = activity change below about -30%; inconclusive = mostly about -25% to -30%;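 also: plate controls were DMSO wells for no effect and wells without enzyme for full effect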
#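 Resorufin fluorescence (ex540/em590), read at 0 and 20 min after diaphorase/resazurin addition, reports the NADH left after a 5 min room-temperature reaction of 2 nM human LDH5 with 0.06 mM NADH and 0.2 mM pyruvate.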
# Numbers without * were called inactive; i = inactive; ? = inconclusive; / = not tested or not shown. An excerpt weighted towards active compounds, which were near 18% of everything screened. Unless noted, calls follow the shape of the dose curve; as a rule, active = well fitted curve in the direction sought with a large enough effect; inconclusive = small, poorly fitted or top-dose-only effect, or another doubt; inactive = no such curve, though single readings can be large; an effect the other way counts as inactive or inconclusive. Unless noted, % is scaled to controls: 0 for no effect and ±100 for the full control effect.
SMILES,TDP1 cell noCPT,TDP1 cell CPT,RORgamma inh,IL1B secr inh,Gal4-VP16 FLuc,LDHA block
Cc1ccc2[nH]c3c(=O)n(CC(=O)N4CCCC(C)C4)ncc3c2c1 (configuration not stated),18µM*,?,/,/,/,2
CCOc1ccc(N(CC(=O)Nc2ccccc2C)S(=O)(=O)c2c(C)noc2C)cc1,2.9µM*,4.6µM*,14%,29,0%,-1
O=[N+]([O-])c1ccc(NS(=O)(=O)c2ccc(Cl)c(Cl)c2)cc1,10µM*,9.2µM*,/,-27,/,-10
CC(C)=N/N=C1/NC(=O)C(CC(=O)Nc2cc(Cl)ccc2C)S1 (configuration not stated),-8%,1%,11µM*,8,?,?
Cc1cccc(NC(=O)CCc2c(C)nn(-c3ccc(N4CCOCC4)nn3)c2C)c1,-27%,-29%,20%,-6,-4%,-3
CCOc1ccccc1OCC(=O)Nc1cc(S(=O)(=O)N2CCCCC2)ccc1OC,?,?,/,13,/,-1
O=C(NCc1ccco1)c1ccc2c(c1)N(Cc1ccc(F)cc1)C(=O)c1ccccc1S2=O (configuration not stated),16µM*,?,/,/,/,-6
C=CCn1c(CSc2ccc(C)cc2)n[nH]c1=S,?,-24%,4µM*,9,14µM*,-3
O=C(NC1(O)C(=O)c2ccccc2C1=O)c1ccccc1,?,26µM*,-4%,-8,11%,0
O=C(NC(=S)Nc1ccc(N2CCCCC2)cc1)c1cccs1,?,21µM*,3.2µM*,?,5µM*,1
CC1(C(=O)Nc2cnc3ccccc3c2)CCN1C(=O)C/C=C/c1ccccc1 (configuration not stated),6.5µM*,3.3µM*,/,0,/,0
COc1ccc(C)cc1N1C(=N)/C(=C2/Nc3ccccc3S2)C(c2ccccc2)C1=O (configuration not stated),3.7µM*,6.5µM*,2.5µM*,-11,8.9µM*,-2
O=S1(=O)N=C(N/N=C/C=C/c2ccccc2)c2ccccc21,5.8µM*,?,0.4µM*,-4,0.63µM*,-6
COc1ccc(C(=O)c2sc(Nc3cccc(Cl)c3)nc2N)cc1,/,/,/,/,/,13
COc1ccc2[nH]c(=O)c(CN(Cc3ccccc3)Cc3nnnn3CC3CCCO3)cc2c1 (configuration not stated),?,?,5%,0,-3%,-2
CNC(=O)NC(=O)CN(Cc1ccc2c(c1)OCO2)C1CCCC1,/,/,/,/,/,-4
Cc1cccc(Nc2nc(-c3sc(C)nc3C)cs2)c1,16µM*,?,?,-54*,?,-7
CN(Cc1ccccc1)C(=O)C1CCC(C(=O)N(C)Cc2ccccc2)CC1 (configuration not stated),/,/,/,/,/,1
CCc1ccc(C(=O)Oc2ccc3ccccc3c2)cc1,/,/,/,/,/,-7
CCOc1cc(C(=O)OCC(N)=O)cc(OCC)c1OCC,/,/,/,/,/,-1
Cc1ccccc1NC(=O)CSC1=Nc2ccccc2C2=NC(CCC(=O)NCc3ccccc3)C(=O)N12 (configuration not stated),?,-26%,/,/,/,-3
CCN(Cc1ccccc1)C(=O)COC(=O)c1cnc(C)cn1,0%,-6%,2%,0,-7%,-2
Cc1ccc2cc(CCNC(=O)c3ccc4c(c3)OCO4)c(=O)[nH]c2c1C,15µM*,21µM*,?,0,0%,3
Cc1ccn2c(NC3CCCCC3)c(-c3ccc(SC4CCCCC4)cc3)nc2c1,23µM*,?,/,42,/,1
Cc1ccccc1OCCNCC(C)O (configuration not stated),-4%,-2%,-19%,-4,-2%,-19
SMILES,TDP1 cell noCPT,TDP1 cell CPT,RORgamma inh,IL1B secr inh,Gal4-VP16 FLuc,LDHA block
C#CCN(C(=O)c1ccc(-c2cnco2)cc1)C1CCCCC1,/,/,/,/,/,8
Cc1cc(C)c(S(=O)(=O)N2CCOCC2)c(C)c1N(C)S(=O)(=O)c1ccccc1,?,-20%,-31%,i,-9%,-8
CCOC(=O)c1sc(N2N=C(C)/C(=C\c3ccc(OCC(=O)OC)cc3)C2=O)nc1C,-4%,-7%,8.9µM*,-16,?,3
COc1ccc2[nH]c(C)c(CCN(Cc3cccs3)C(=S)Nc3cccc(F)c3)c2c1,?,?,1.6µM*,-23,?,0
Cc1cccc(C(=O)NC(=S)NNC(=O)c2cccs2)c1,?,-76%,?,0,-18%,3
COCCn1c(=NC(=O)CSCC(=O)NC2CCCCC2)sc2cc(OC)ccc21,21µM*,23µM*,9%,-21,1%,-11
O=C(O)CCCCCNC(=O)CSc1nnc(-c2cccc([S+](=O)([O-])N3CCCC3)c2)n1-c1ccccc1,/,/,/,/,/,-12
CCOc1ccc2c(c1)[N+](C)(C)C(C)(C)C=C2C,15µM*,5.8µM*,39%,-55*,-1%,-16
CCC(C)c1ccc(-c2cc(C(=O)OCC(=O)Nc3cc(C)on3)c3ccccc3n2)cc1 (configuration not stated),16µM*,?,-2%,12,-17%,-1
CCCC1C(c2ccc(Cl)cc2)NC(c2ccc(Cl)cc2)C(C)C1(O)CCC (configuration not stated),/,/,/,/,/,-2

# Bioassay records from PubChem BioAssay.
